Assay outcomes from PubChem.
IL1B secr inh – blocks inflammasome-driven IL-1 beta release; THP-1 LPS/ATP IL-1B secretion, AlphaLISA, 16 h; stronger effect = lower value; activity change, % at 57.5 µM; 4.7% of 360,000 active; AID 743279; in the data active = activity change below about -50%; inconclusive = mostly about -30% to -49%; also: % is scaled to controls: 0 for no effect and ±100 for the full control effect
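Secreted IL-1B measured by AlphaLISA bead assay after 16 h compound exposure of THP-1 cells; compounds (final up to 57.5 uM) added 1 h before LPS (250 ng/mL) and ATP (1.25 mM) stimulation; lower signal means less secretion.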
HT1080-NT tox – kills 2HG-producing HT-1080-NT fibrosarcoma cells; Potency, µM (doses to about 46.1 µM), for the others: at the highest dose activity, negative = less viability, most hits filed as cytotoxic; HT-1080-NT fibrosarcoma viability, CellTiter-Glo ATP luminescence, 48 h; AID 686970; 1.6% of 360,000 active;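 also: NT is the 2HG producing partner of a matched IDH1 knockdown line; potency is read from the fitted curve at half-maximal effect; 0% = DMSO-treated cells and -100% = media-only wells without cells; nearly all actives have a fitted effect of over 55% in size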
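HT-1080-NT fibrosarcoma cells (2HG-overproducing), 750 cells/well in RPMI with 5% FBS, dosed after 2 h and incubated 48 h at 37C. CellTiter-Glo luminescence normalized to DMSO and no-cell wells; concentration-response curves fitted and classed.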
TGFb inhibitor – blocks TGF-b signaling; HepG2 CAGA-GFP TGF-b/SMAD3 reporter, GFP fluorescence, 18 h; TGF-beta stimulated, 500 pg/mL final; Potency, µM (highest dose often 46.1 µM), for the others: top-dose activity, negative = inhibition, usual class: inhibitors; 1.2% of 410,000 active; AID 588855; also: potency is read from the fitted curve at half-maximal effect; % is scaled to controls: 0 for no effect and ±100 for the full control effect; nearly all actives have a fitted effect of over 65% in size
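TGF-beta reporter screen: HEPG2 CAGA-GFP, 1% FBS, 500 pg/mL TGF-beta final, 18 h; per-cell GFP summed per well; curves fitted and categorized by class.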
HT1080 IDH1KD tx – HT-1080 IDH1 knockdown cell toxicity (counter line). 2% of 360,000 active. Potency, µM (series often up to 46.1 µM), for inactives: at the highest dose activity, negative = toxicity, hits mostly cytotoxic. AID 686971. HT-1080 IDH1 knockdown viability, ATP luminescence, 48 h;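 also: potency is read from the fitted curve at half-maximal effect; 0% = DMSO wells and -100% = cell-free medium wells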
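After a 2 h attachment period, IDH1KD HT-1080 cells took pin-transferred compound for 48 h at 37 °C; ATP-based luminescence after 10 min room-temperature reagent incubation reported viability.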
Giardia kill – Giardia lamblia killing; activity change, % at 7.66 µM, hits read low; AID 540267; 0.15% of 340,000 active; Giardia lamblia trophozoite viability; in the data active = activity change below about -80%; inconclusive = between about -30% and that limit;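 also: parasites exposed to compound for two days anaerobically before the ATP read; % is scaled to controls: 0 for no effect and ±100 for the full control effect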
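Killing of trophozoites was scored by loss of ATP luminescence after a 48 hrs anaerobic exposure to compounds at 37 deg C, using 100 cells per well.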
HepG2 tox – kills HepG2 cells in TGF-b inhibitor counter-screen; 0.76% of 410,000 active; Potency, µM (top dose mostly 46.1 µM), inactives show at the top dose activity change, negative = cytotoxicity, most hits filed as cytotoxic; HepG2 CAGA-GFP viability, ATP luminescence, 18 h; also: potency is read from the fitted curve at half-maximal effect
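CellTiter-Glo luminescence gave cytotoxicity after 18 hours at 37 degrees C. The cells were HepG2 CAGA-GFP in 1% FBS DMEM, stimulated with 500 pg/mL TGF-beta after compound addition. %Activity was normalised to no-cell wells (complete cell-killing) and DMSO (no toxicity), and curves were fitted and classified.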
An asterisk follows results filed as active; ? = inconclusive; · = no result given; ! = a repeat was not active. Shown are actives, neighbours in structure and some others; about 6.5% of the full set was active somewhere. Unless noted, calls follow the shape of the dose curve; as a rule, active = well fitted curve in the direction sought with a large enough effect; inconclusive = small, poorly fitted or top-dose-only effect, or another doubt; inactive = no such curve, though single readings can be large; an effect the other way counts as inactive or inconclusive.

SMILES | IL1B secr inh | HT1080-NT tox | TGFb inhibitor | HT1080 IDH1KD tx | Giardia kill | HepG2 tox
Cc1ccc(S(=O)(=O)Nc2ccc3c(c2)nc(CCN2CCCCC2)n3C)cc1 | -92* | -26% | -23% | ? | -25 | 7%
NC(CCc1ccccc1)c1csc(Nc2ccccn2)n1 (stereo unspecified) | ? | ? | ? | 16µM* | · | -60%
COc1ccc(N(CN2C(=O)C3C4C=CC(C4)C3C2=O)C(=O)c2ccco2)cc1 (stereo unspecified) | 12 | 1% | -1% | 8% | 2 | -12%
Cc1ccc(S(=O)(=O)C(CNC(=O)C(=O)NCCc2ccc(F)cc2)c2cccs2)cc1 (stereo unspecified) | · | · | -23% | · | · | -23%
Cc1ccc(C)c(N2CCN(C(=O)c3cc4c(=O)n(Cc5ccccc5)ccc4nc3C)CC2)c1 | · | · | 10µM* | · | · | -33%
COc1ccc(C2=NCCn3c2c2ccc(C(F)(F)F)cc2[n+]3[O-])cc1 | 24 | 22% | -5% | 1% | -99* | -16%
Cc1ccc(S(=O)(=O)N(C)c2ccccc2C(=O)N2CCCC2)cc1 | 16 | 16% | -4% | 13% | ? | 0%
CCCCc1nnc(NC(=O)C(C)Sc2nc(O)c(Cc3ccccc3)c(=O)[nH]2)s1 (stereo unspecified) | 40 | 1% | 1% | 3% | -24 | -3%
O=C(N/N=C/c1cc(Br)c(Br)o1)C(O)c1ccccc1 (stereo unspecified) | -6 | 25% | -10% | 4% | -8 | -27%
O=C(CN(c1ccc(F)cc1)S(=O)(=O)c1ccccc1)NCCSC1CCCCC1 | -59* | ? | ? | ? | 9 | -38%
CC(=O)Nc1ccc(-c2csc(Nc3ncccn3)n2)cc1 | 0 | -6% | -15% | -5% | -15 | -7%
CCOc1ccc(NC(=O)CCCc2cc(-c3ccc(OCC)cc3)on2)cc1 | 34 | 12% | 22% | 6% | -15 | -1%
O=Nc1c(O)n(Cc2c(Cl)cccc2Cl)c2ccccc12 | ? | ? | ? | ? | 12 | -61%
O=Nc1c2cc(-c3ccccc3)[nH]nc-2c2ccccc12 | 28 | -17% | 2% | ? | ? | -59%
Cc1ccc(OCC(=O)N2CCN(C(=O)c3cccc(F)c3)CC2)cc1 | 22 | 9% | 0% | -4% | 1 | 4%
COc1ccc2c(c1)c(C(=O)OCCN(C)C)c(C)n2C | -69* | -10% | -11% | -2% | -3 | -15%
O=C(/C=C/c1ccc([N+](=O)[O-])s1)N1CCCC1 | 7 | ? | 11µM* | -19% | -87* | 20µM*
O=C(c1ccc(OC2CCN(C/C=C/c3ccc(F)cc3)CC2)cc1)N1CCCC1 | -71* | -12% | -7% | ? | -13 | -82%
Cc1cc2[nH]c3c(c[n+](C)c4ccccc34)c2cc1C | -99* | ? | ? | 21µM* | -84* | 10µM*
c1ccc2cc(C3CCCCC3)ncc2c1 | 48 | 4% | -27% | 7% | -29 | -11%
CS(=O)(=O)c1ccc(Cl)c(NC(=O)CCl)c1 | -100* | ? | 20% | ? | 37 | -10%
CNC(=S)N/N=C(\C)c1ccc(Cl)c(Cl)c1 | -12 | -3% | -14% | -3% | -7 | -1%
O=C(Nc1cccc(Cl)c1)OC1CCCCc2cccnc21 (stereo unspecified) | -80* | -1% | -15% | -22% | -2 | -17%
COc1ccc(NC(=O)CN(C)C(=O)CNC(=O)Cc2cccc3ccccc23)cc1 | -2 | -14% | 0% | 0% | -5 | 1%
O=C(Nc1cccnc1N1CCOCC1)c1ccco1 | 4 | 7% | 1% | 0% | -23 | -3%
SMILES | IL1B secr inh | HT1080-NT tox | TGFb inhibitor | HT1080 IDH1KD tx | Giardia kill | HepG2 tox
Cc1ccc(F)cc1-c1cc2nc(NCCCN(C)C)n(C)c(=O)c2s1 | -8 | 21µM* | ? | 15µM* | · | -72%
O=C(NC1CCN(Cc2ccccc2)CC1)c1ccccc1 | -3 | 12% | -3% | -1% | 13 | -25%
Cc1[nH]c2ccc(C(=O)OC(C)C(=O)N(C)c3ccccc3)cc2c1C (stereo unspecified) | -15 | -4% | ? | -7% | -10 | 0%
Nc1c(C(=O)NCCN2CCOCC2)c2nc3ccccc3nc2n1CCc1ccccc1 | -59* | ? | -16% | ? | 11 | -38%
C[C@@H](C(=O)OCC(=O)NCCc1ccc(S(N)(=O)=O)cc1)N1C(=O)C2CCCCC2C1=O (stereo partly specified) | 0 | -5% | -1% | 10% | 2 | -4%
Cn1c(-c2ccccc2)cnc1NCc1ccccc1 | -1 | -8% | -5% | -13% | 17 | -8%
CCCC(c1c(C)n(C)n(-c2ccccc2)c1=O)c1c(C)n(C)n(-c2ccccc2)c1=O | 1 | 2% | -6% | ? | -2 | 11µM*
COC(=O)/C=C/CSC1=N/C(=C/c2ccc(-n3cncn3)cc2)C(=O)N1 | ? | 26% | ? | 22% | 4 | -2%
O=C1NC[C@H](CCCCN2CCN(CCc3ccccc3)C(=O)C2=O)N(CCc2ccc(O)cc2)C1=O | -10 | 17% | · | 7% | · | ·
CCOC(=O)CNC(=S)N(Cc1ccc(C)cc1)Cc1ccc(C)o1 | -55* | 0% | -18% | -4% | 16 | -12%
CC(C)n1cc(CN2CCCC(C(=O)Nc3cccc(-c4cc5ccccc5[nH]4)c3)C2)cn1 (stereo unspecified) | -63* | 21µM* | ? | ? | -3 | -103%
Cc1ccc(C(NC(=O)C(C)C)c2cc([N+](=O)[O-])c3cccnc3c2O)cc1 (stereo unspecified) | 21 | ? | -15% | 15µM* | -2 | -4%
c1ccc(N2CC[N+]3(CCCC3)CC2)nc1 | 12 | 2% | 13% | -9% | 3 | -42%
CC(C)(C)C1CCc2onc(C(=O)Nc3ccc4c(c3)OCO4)c2C1 (stereo unspecified) | -29 | ? | -3% | 13µM* | -9 | 10%
CCCS/C(N)=N/N=C/c1cc(C)ccc1O | -51* | -28% | ? | ? | -5 | -26%
COc1cc(/C=C(/C#N)c2ccc(F)cc2)ccc1Oc1ccc([N+](=O)[O-])cn1 | -54* | 1% | -15% | ? | 5 | 0%
CC(C)COC(=O)N1CCCC(c2cc(C(=O)Nc3ccccc3Cl)no2)C1 (stereo unspecified) | -2 | -18% | -3% | -25% | · | -4%
CCCCNC(=O)c1cccc2c(=O)c(C)c(-c3ccccc3)oc12 | 8 | -17% | -5% | -14% | -16 | 11%
Cc1cc(NCc2ccccn2)n2nc(C)c(-c3ccccc3)c2n1 | -15 | ? | 11µM* | -14% | 18 | -35%
c1ccc(NCc2nc3ccccc3n2CCOc2ccccc2)cc1 | -11 | 2% | 3% | -6% | ? | 37%
